Measurements from PubChem BioAssay (NCATS).
Inconclusive results are not listed. Activity calls are given as the source filed them. Unless noted, calls follow the shape of the dose curve; as a rule, active = well fitted curve in either direction with a large enough effect (not every such curve was filed as active); inconclusive = small, poorly fitted or top-dose-only effect, or another doubt; inactive = flat fitted curve, though single readings scatter.

How the values were obtained:
[1] = target: Lysosomal acid glucosylceramidase (Homo sapiens) (UniProt P04062); assay: Glucocerebrosidase-p2 (AID 348; in the data active = potency below about 10 µM; also: potency is read from the fitted curve at half-maximal effect); conditions: purified GBA, blue fluorogenic substrate, 40 min
Lysosomal acid glucosylceramidase (Homo sapiens), sequence (P04062 whole entry, looked up): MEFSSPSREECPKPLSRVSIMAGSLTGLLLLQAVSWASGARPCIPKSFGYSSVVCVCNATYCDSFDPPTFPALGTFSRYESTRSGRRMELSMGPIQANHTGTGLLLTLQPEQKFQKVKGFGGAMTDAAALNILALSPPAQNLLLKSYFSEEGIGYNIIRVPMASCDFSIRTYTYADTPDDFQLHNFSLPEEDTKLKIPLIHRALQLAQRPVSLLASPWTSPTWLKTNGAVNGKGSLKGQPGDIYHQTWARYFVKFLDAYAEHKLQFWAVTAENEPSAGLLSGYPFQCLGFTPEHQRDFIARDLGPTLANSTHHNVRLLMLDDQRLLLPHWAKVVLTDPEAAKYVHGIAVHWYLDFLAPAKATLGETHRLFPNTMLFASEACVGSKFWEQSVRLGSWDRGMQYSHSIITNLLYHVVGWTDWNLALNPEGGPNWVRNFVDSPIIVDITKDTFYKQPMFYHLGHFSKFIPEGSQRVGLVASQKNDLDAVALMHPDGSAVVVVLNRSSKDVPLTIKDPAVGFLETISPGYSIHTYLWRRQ
Outline: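 Normal human glucocerebrosidase (0.2 nM) with blue fluorogenic substrate (80 uM final) in citrate/phosphate pH 5.9 with 10mM sodium taurocholate, 0.01% tween-20; 40 min RT, NaOH/glycine stop; fluorescence Ex 365/Em 440; AC50 from a titration from 0.6 nM upwards.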

[2] = AP1 Signaling Pathway (AID 357); conditions: ME-180 AP-1-bla reporter, EGF-induced, beta-lactamase ratio, 5 h; at 7.69 µM (top of the series) unless noted;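 also: ME-180 reporter cells stimulated with EGF at its EC50 level; % is scaled to controls: 0 for no effect and ±100 for the full control effect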
Outline: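 Cells are seeded overnight, exposed to compound titrations and an EC50 level of EGF for 5 hours at 37 °C, then loaded with CCF4 dye for 2.5 hours. Beta-lactamase activity under the AP-1 element is read as a blue/green ratio.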

[3] = target: Cytochrome P450 1A2 (Homo sapiens) (UniProt P05177); assay: p450-cyp1a2 (AID 410; calls by dose curve; also: potency is read from the fitted curve at half-maximal effect;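 as to activity change, negative = inhibition: -100% = full effect of reference inhibitor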); conditions: recombinant CYP1A2, luciferin-ME demethylation, luminescence; series mostly up to 11.4 µM
Cytochrome P450 1A2 (Homo sapiens), sequence (P05177 whole entry, looked up): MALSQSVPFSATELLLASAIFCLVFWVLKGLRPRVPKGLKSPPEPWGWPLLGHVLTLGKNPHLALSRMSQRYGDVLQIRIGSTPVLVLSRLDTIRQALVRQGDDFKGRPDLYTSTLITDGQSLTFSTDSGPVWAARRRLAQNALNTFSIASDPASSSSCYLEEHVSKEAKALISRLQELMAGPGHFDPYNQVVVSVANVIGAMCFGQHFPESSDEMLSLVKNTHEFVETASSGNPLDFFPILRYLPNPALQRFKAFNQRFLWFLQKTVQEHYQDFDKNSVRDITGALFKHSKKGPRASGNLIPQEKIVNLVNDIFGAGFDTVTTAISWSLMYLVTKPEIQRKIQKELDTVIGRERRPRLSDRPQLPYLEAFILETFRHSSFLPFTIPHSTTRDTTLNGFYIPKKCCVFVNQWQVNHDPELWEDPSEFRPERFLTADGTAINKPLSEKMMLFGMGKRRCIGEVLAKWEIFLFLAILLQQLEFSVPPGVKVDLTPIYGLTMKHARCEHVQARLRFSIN
Outline: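 Luminescent demethylation readout: Luciferin-ME (100uM, equal to Km) turned over by 20nM CYP1A2 for 60 min at room temperature after NADPH regeneration addition, following 10 min compound preincubation. Normalization used 57 uM furafylline as full inhibition.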

[4] = NFAT Signaling Pathway (AID 444); conditions: Jurkat NFAT-bla M1, carbachol, beta-lactamase ratio, 5 h; at 7.69 µM (top of the series) unless noted;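 also: carbachol stimulus at about its EC50 of 1 µM final; % is scaled to controls: 0 for no effect and ±100 for the full control effect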
Outline: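 Jurkat cells carrying an NFAT-driven β-lactamase reporter and co-transfected muscarinic M1 receptor were treated with compound plus carbachol (1 uM final, an EC50 level) for 5 h at 37 °C. CCF4 loading followed for 1 h at RT; 460/530 nm ratio gave %activity.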

[5] = Stat Signaling Pathway (AID 446); conditions: ME-180 SIE beta-lactamase reporter, IL-6 stimulated, 5 h; at 7.69 µM (top of the series) unless noted;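 also: ME-180 cervical cancer cells given 40 pM IL-6 alongside compound; SIE-controlled beta-lactamase reporter measured as 460/530 nm FRET emission ratio; % is scaled to controls: 0 for no effect and ±100 for the full control effect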
Outline: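 Normalization used AC90 stimulation (300 pM IL-6) and AC90 inhibition (125 nM pan-JAK inhibitor at 40 pM IL-6). The underlying signal is SIE-driven beta-lactamase in ME-180 cells after 5 h IL-6 exposure with compound.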

[6] = target: Glucocorticoid receptor (Homo sapiens) (UniProt P04150); assay: GR-GFP Redistribution (AID 450;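 active = compounds whose dose series gives a full or clear partial fitted curve of increased nuclear translocation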; also: potency is read from the fitted curve at half-maximal effect); conditions: U2OS GR-GFP nuclear translocation, laser cytometry, 2 h
Glucocorticoid receptor (Homo sapiens), sequence (P04150 whole entry, looked up, the tested form may be a part): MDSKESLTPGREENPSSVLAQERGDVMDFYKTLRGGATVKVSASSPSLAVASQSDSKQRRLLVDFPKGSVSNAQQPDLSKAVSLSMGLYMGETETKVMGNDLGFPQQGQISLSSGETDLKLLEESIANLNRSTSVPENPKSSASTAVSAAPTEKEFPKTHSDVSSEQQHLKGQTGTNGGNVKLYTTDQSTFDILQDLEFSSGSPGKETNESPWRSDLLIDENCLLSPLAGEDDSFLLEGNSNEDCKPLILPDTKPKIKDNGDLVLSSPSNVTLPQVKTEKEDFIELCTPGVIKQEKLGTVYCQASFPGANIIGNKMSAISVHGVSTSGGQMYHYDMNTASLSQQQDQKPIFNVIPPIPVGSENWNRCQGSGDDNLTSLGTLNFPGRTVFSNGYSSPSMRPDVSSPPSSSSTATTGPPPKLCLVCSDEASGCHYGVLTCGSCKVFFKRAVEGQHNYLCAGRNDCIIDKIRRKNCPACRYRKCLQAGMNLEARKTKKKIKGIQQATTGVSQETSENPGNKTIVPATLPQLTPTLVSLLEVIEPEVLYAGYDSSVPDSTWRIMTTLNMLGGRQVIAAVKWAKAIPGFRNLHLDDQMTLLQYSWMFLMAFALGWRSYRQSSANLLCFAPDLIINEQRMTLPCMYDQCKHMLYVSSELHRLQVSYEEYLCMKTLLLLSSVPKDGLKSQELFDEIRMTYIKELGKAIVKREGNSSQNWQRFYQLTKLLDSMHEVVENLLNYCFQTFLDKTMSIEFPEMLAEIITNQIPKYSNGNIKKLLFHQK

[7] = target: Glucocorticoid receptor (Homo sapiens) (UniProt P04150); assay: GR-EFC Redistribution (AID 451; calls by dose curve; also: potency is read from the fitted curve at half-maximal effect); conditions: CHO-K1 GR-EFC translocation, beta-gal luminescence, 2 h
Outline: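 CHO-K1 cells stably expressing nuclear-localized β-gal enzyme acceptor and GR fused C-terminally to the enzyme donor fragment; ligand-driven nuclear translocation restores β-gal by complementation. Compounds titrated up to 46 uM final, 2 h at 37 °C; luminescence read.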

[8] = target: Mitogen-activated protein kinase 10 (Mus musculus) (UniProt Q61831); assay: JNK3 AlphaScreen Assay (AID 530); conditions: JNK3 lysate, c-Jun phosphorylation; series mostly up to 11.4 µM;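 also: kinase came from lysate of stimulated human HepG2 cells; signal reports phosphorylation of biotinylated GST-cJun 1-79 at Ser73 with 10 µM ATP; % is scaled to controls: 0 for no effect and ±100 for the full control effect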
Outline: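 Phosphorylation of biotinylated GST-cJun(1-79) at Ser73 is measured by AlphaScreen proximity luminescence. Enzyme is JNK3 in HepG2 lysates activated with interleukin-1beta and tumor necrosis factor alpha; ATP is 10 uM final.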

[9] = target: 3',5'-cyclic-AMP phosphodiesterase 4B (Homo sapiens) (UniProt Q07343); assay: qHTS Assay for Inhibitors of PDE-IV (AID 607; active = well fitted activation curve with a large enough effect in the main read-out, with a control signal flat, not every such curve was filed as active; also: % of control where 0% means no effect); conditions: HEK293 ACTOne CNG channel cells, membrane potential fluorescence; series mostly up to 22.9 µM
3',5'-cyclic-AMP phosphodiesterase 4B (Homo sapiens), sequence (Q07343 whole entry, looked up): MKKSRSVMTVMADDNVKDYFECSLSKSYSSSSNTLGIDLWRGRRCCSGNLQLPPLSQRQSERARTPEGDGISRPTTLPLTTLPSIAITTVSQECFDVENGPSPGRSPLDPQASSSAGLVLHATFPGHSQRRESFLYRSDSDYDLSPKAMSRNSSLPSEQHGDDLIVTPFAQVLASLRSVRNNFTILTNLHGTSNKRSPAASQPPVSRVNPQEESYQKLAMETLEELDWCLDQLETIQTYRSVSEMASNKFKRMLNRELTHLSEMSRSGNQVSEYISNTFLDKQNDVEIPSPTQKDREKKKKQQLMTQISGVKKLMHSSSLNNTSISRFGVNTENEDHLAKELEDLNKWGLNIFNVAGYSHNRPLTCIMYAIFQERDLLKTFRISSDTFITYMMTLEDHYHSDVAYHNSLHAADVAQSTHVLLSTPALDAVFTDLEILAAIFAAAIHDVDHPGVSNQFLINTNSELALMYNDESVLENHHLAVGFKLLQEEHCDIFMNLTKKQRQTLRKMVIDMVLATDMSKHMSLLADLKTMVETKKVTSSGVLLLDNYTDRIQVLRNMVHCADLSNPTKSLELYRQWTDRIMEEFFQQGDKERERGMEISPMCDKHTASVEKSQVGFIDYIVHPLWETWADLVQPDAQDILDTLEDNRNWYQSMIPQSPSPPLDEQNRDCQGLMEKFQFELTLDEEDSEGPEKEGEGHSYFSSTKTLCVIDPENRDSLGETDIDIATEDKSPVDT
Outline: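 HEK293 ACTOne cells with CNG channel (1000/well), endogenous PDE4; membrane potential dye, compounds up to 22.9 uM final. Fluorescence Ex 535/Em 590; RO 20-1724 (100 uM final) as reference.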

[10] = target: Cytochrome P450 3A4 (Homo sapiens) (UniProt P08684); assay: qHTS Assay for Inhibitors and Substrates of Cytochrome P450 3A4 (AID 884; active = well fitted curve in the direction sought with a large enough effect; an effect the other way counts as inactive or inconclusive; also: nearly all actives have a fitted effect of over 50% in size; also: potency is read from the fitted curve at half-maximal effect); conditions: recombinant CYP3A4, Luciferin-PPXE luminescence; series mostly up to 57.1 µM
Cytochrome P450 3A4 (Homo sapiens), sequence (P08684 whole entry, looked up): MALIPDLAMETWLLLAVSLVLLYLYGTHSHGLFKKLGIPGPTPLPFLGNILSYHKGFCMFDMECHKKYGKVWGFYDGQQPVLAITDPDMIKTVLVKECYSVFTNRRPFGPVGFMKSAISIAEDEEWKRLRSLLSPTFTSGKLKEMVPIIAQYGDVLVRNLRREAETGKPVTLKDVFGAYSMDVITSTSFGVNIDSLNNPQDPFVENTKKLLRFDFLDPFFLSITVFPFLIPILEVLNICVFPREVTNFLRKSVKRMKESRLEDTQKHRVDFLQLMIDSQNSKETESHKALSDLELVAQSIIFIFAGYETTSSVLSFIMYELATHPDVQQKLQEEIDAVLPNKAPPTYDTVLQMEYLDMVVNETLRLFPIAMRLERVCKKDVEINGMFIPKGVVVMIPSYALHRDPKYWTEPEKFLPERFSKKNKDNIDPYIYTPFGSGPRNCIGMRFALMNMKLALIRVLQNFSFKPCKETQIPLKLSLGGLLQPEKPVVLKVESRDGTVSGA
Outline: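 Luminescent readout of luciferin produced by CYP3A4 (20 nM) dealkylation of Luciferin-PPXE, 25 uM (its KM). NADPH-driven reaction ran 60 min at RT after 10 min compound preincubation; data scaled to 57 uM ketoconazole as 100% inhibition.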

[11] = target: Cytochrome P450 3A4 (Homo sapiens) (UniProt P08684); assay: qHTS Assay for Activators of Cytochrome P450 3A4 (AID 885; active = well fitted curve in the direction sought with a large enough effect; an effect the other way counts as inactive or inconclusive; also: nearly all actives have a fitted effect of over 65% in size); conditions: recombinant CYP3A4, Luciferin-PPXE luminescence, 60 min; series mostly up to 11.4 µM
Outline: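 Human CYP3A4 dealkylates Luciferin-PPXE to luciferin, which luciferase detection converts to light. Substrate was at its KM (25uM), buffer 200mM KPO4, reaction 60 min at RT.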

[12] = target: Cytochrome P450 2D6 (Homo sapiens) (UniProt P10635); assay: qHTS Assay for Inhibitors and Substrates of Cytochrome P450 2D6 (AID 891; active = well fitted curve in the direction sought with a large enough effect; an effect the other way counts as inactive or inconclusive; also: nearly all actives have a fitted effect of over 60% in size; also: potency is read from the fitted curve at half-maximal effect); conditions: recombinant CYP2D6, luciferin-ME EGE luminescence; series mostly up to 11.4 µM
Cytochrome P450 2D6 (Homo sapiens), sequence (P10635 whole entry, looked up): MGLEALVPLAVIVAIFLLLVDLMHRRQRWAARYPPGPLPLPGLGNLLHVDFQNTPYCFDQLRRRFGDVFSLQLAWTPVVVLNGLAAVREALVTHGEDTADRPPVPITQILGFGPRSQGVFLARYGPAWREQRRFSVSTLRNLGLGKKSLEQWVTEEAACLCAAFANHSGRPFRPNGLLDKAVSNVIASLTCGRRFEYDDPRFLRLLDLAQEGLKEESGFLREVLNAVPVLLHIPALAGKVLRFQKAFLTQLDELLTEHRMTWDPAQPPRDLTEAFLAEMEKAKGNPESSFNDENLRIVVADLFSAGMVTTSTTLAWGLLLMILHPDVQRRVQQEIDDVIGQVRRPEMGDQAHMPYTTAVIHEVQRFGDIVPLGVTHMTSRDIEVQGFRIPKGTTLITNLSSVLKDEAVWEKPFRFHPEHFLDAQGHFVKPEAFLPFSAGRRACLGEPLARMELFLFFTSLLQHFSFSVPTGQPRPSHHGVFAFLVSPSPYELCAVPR
Outline: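 Luminescent read-out of luciferin formed by 5 nM human CYP2D6 demethylating 30 uM Luciferin-ME EGE (Km level) over 60 min at room temperature after NADPH regeneration addition. Data normalized to full inhibition by 1.43 uM quinidine.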

[13] = target: Cytochrome P450 2C19 (Homo sapiens) (UniProt P33261); assay: qHTS Assay for Inhibitors and Substrates of Cytochrome P450 2C19 (AID 899; active = well fitted curve in the direction sought with a large enough effect; an effect the other way counts as inactive or inconclusive; also: nearly all actives have a fitted effect of over 60% in size; also: potency is read from the fitted curve at half-maximal effect); conditions: recombinant CYP2C19, luciferin-H EGE luminescence; series mostly up to 11.4 µM
Cytochrome P450 2C19 (Homo sapiens), sequence (P33261 whole entry, looked up): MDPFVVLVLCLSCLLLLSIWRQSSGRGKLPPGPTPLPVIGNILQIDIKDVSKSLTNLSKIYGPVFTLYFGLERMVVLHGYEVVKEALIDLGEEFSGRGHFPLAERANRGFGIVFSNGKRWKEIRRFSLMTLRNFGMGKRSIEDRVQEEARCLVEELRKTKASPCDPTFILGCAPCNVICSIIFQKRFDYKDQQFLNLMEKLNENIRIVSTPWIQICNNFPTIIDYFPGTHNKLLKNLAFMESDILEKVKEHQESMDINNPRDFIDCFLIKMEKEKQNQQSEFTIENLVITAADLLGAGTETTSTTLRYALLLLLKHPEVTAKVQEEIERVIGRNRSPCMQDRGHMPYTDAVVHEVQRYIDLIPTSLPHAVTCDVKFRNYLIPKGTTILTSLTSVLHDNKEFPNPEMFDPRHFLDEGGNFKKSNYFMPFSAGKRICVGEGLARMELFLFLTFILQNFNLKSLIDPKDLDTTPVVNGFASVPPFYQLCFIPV
Outline: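 Human CYP2C19 (5nM) with Luciferin-H EGE at 10uM (its KM) in 50mM KPO4 was preincubated with compound for 10 min at 37C. NADPH regeneration started a 60 min 37C reaction. Luciferin was read by luminescence, normalized to 57uM ketoconazole.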

[14] = qHTS Assay for Identification of Small Molecule Agonists for Hypoxia Response Element Signaling Pathway (AID 914; active = well fitted activation curve with a large enough effect in the signal ratio, with a control signal flat, not every such curve was filed as active; the % refers to the signal ratio; also: % of control where 0% means no effect); conditions: ME-180 (cervical carcinoma) HRE-bla reporter, beta-lactamase ratio, CoCl2, 17 h; activation: hits give high values
Outline: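 HRE-bla ME-180 cells, overnight plating in Opti-MEM with 0.5% dialyzed FBS; cpd titration + EC50 CoCl2, 17 h, 37 degrees Celsius; CCF4 2.5 h RT; 460/530 nm ratio; AC50.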

[15] = Confirmation and Secondary Assay for Modulators of Hemoglobin Beta Chain Splicing at IVS2 654 locus (AID 910; active = well fitted curve in the direction sought with a large enough effect; an effect the other way counts as inactive or inconclusive; also: % of control where 0% means no effect); conditions: HeLa EGFP-654 splicing reporter, GFP fluorescence, 48 h; series mostly up to 38.3 µM
Outline: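 HeLa cells stably carrying EGFP interrupted by mutant beta-globin IVS2-654 intron (CMV-driven) were treated with compound for 2 days at 37C; corrected splicing was scored as total peak GFP intensity per well (488 nm excitation, 500-520 nm emission).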

[16] = Confirmation and Secondary Assay for Modulators of Hemoglobin Beta Chain Splicing at IVS2 705 locus (AID 930; active = well fitted curve in the direction sought with a large enough effect; an effect the other way counts as inactive or inconclusive;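 also: HeLa cells stably expressing the EGFP-705 splicing reporter; GFP fluorescence per well restored by corrected splicing of the IVS2-705 intron in EGFP; % of control where 0% means no effect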); conditions: HeLa EGFP-705 splicing reporter, GFP fluorescence, 48 h; series mostly up to 38.3 µM
Outline: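 Read-out: total peak GFP fluorescence per well (488 nm excitation, 500-520 nm emission) by laser-scanning cytometry. Cells: HeLa EGFP-705 splicing reporter, 2 days compound exposure in Optimem/2% FCS.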

O=C(O)CCc1nc(-c2ccccc2-n2cccc2)no1
active: Potency [10] 2.51 µM
inactive: Potency [1] > 11.4 µM | activity change, negative = inhibition [2] -5.29% | activity change, negative = inhibition [3] -17.3% [at 2.29 µM] | activity change, negative = inhibition [4] 8.59% | activity, negative = inhibition [5] -0.807% | Potency [6] > 46 µM | Potency [7] > 9.22 µM | Potency [8] | Potency [9] | Potency [11]

C(=N/Nc1nnc2c(n1)[nH]c1ccccc12)/c1cccnc1
active: Potency [3] 0.631 µM | Potency [10] 3.98 µM
inactive: Potency [1] > 11.4 µM | activity change, negative = inhibition [2] -0.49% | activity change, negative = inhibition [4] 1.85% | activity, negative = inhibition [5] -7.13% | Potency [6] > 46 µM | Potency [7] > 9.22 µM | Potency [8] | Potency [9] | Potency [11]

CC1=C/C(=C(/c2ccc(O)c(C)c2)c2ccccc2C(=O)O)C=CC1=O
inactive: Potency [1] > 11.4 µM | activity change, negative = inhibition [2] 12.7% | activity change, negative = inhibition [4] -5.21% | activity, negative = inhibition [5] 4.74% | Potency [6] > 46 µM | Potency [7] > 9.22 µM | Potency [8] | Potency [9] | Potency [11]
active: Potency [3] 3.16 µM | Potency [10] 1.58 µM | Potency [12] 1.58 µM | Potency [13] 0.0032 µM

CN(C)c1ccc(/C=N\NC(=O)c2cnc3ccccc3c2)cc1
active: Potency [3] 1.58 µM
inactive: Potency [1] > 11.4 µM | activity change, negative = inhibition [2] -12.8% | activity change, negative = inhibition [4] 1.4% | activity, negative = inhibition [5] -7.11% | Potency [6] > 46 µM | Potency [7] > 9.22 µM | Potency [8] | Potency [9] | Potency [11]

CC(C)CO[C@H](c1ccc2c(c1)OCO2)[C@H](C)Br
active: Potency [3] 0.631 µM | Potency [10] 3.16 µM | Potency [13] 0.0631 µM
inactive: Potency [1] > 11.4 µM | activity change, negative = inhibition [2] -13.4% | activity change, negative = inhibition [4] -8.77% | activity, negative = inhibition [5] 7% | Potency [6] > 46 µM | Potency [7] > 9.22 µM | Potency [8] | Potency [9] | Potency [11]

Cc1ccc2c(c1)N[C@H](c1ccc(C(=O)O)cc1)c1cccn1-2
active: Potency [3] 0.794 µM | Potency [10] 0.0501 µM
inactive: Potency [1] > 11.4 µM | activity change, negative = inhibition [2] -23.5% | activity change, negative = inhibition [4] -7.71% | activity, negative = inhibition [5] -5.32% | Potency [6] > 46 µM | Potency [7] > 9.22 µM | Potency [8] | Potency [9] | Potency [11] | activation [14] -21.9%

Cn1c(=S)c2[nH]c(SCc3cccnc3)nc2n(C)c1=O
inactive: Potency [1] > 11.4 µM | activity change, negative = inhibition [2] -21.1% | activity change, negative = inhibition [4] 0.274% | activity, negative = inhibition [5] 1.06% | Potency [6] > 46 µM | Potency [7] > 9.22 µM | Potency [8] | Potency [9] | Potency [11]
active: Potency [3] 3.98 µM | Potency [10] 3.16 µM

c1ccc2c(c1)-c1nc3ccccc3cc1[C@H]2N1CCOCC1
active: Potency [3] 1.26 µM | Potency [10] 2.51 µM
inactive: Potency [1] > 11.4 µM | activity change, negative = inhibition [2] -6.79% | activity change, negative = inhibition [4] -6.28% | activity, negative = inhibition [5] 7.66% | Potency [6] > 46 µM | Potency [7] > 9.22 µM | Potency [8] | Potency [9] | Potency [11]

Cn1c(=O)c2[nH]c(CCCCc3nc4c([nH]3)c(=O)n(C)c(=S)n4C)nc2n(C)c1=S
active: Potency [10] 1.26 µM
inactive: Potency [1] > 11.4 µM | activity change, negative = inhibition [2] 1.54% | activity change, negative = inhibition [3] -13.8% [at 2.29 µM] | activity change, negative = inhibition [4] -2.84% | activity, negative = inhibition [5] -5.06% | Potency [6] > 46 µM | Potency [7] > 9.22 µM | Potency [8] | Potency [9] | Potency [11]

Cc1cnc(CNc2nc(-c3cccnc3)nc3ccccc23)cn1
active: Potency [3] 2.51 µM | Potency [10] 3.98 µM
inactive: Potency [1] > 11.4 µM | activity change, negative = inhibition [2] -11.8% | activity change, negative = inhibition [4] 0.457% | activity, negative = inhibition [5] -9.76% | Potency [6] > 46 µM | Potency [7] > 46 µM | Potency [8] | Potency [9] | Potency [11] | outcome [15] | outcome [16]

O=C(O)[C@@H]1[C@@H](C(=O)NCc2ccncc2)[C@@H]2C=C[C@@H]1O2
inactive: Potency [1] > 11.4 µM | activity change, negative = inhibition [2] 4.03% | activity change, negative = inhibition [4] 8.48% | activity, negative = inhibition [5] -1.14% | Potency [6] > 46 µM | Potency [7] > 9.22 µM | Potency [8] | Potency [9] | Potency [11]
active: Potency [3] 5.01 µM

C[C@H]1[C@H](O)[C@@H](C)C=CC=CC=CC=CC=CC=CC=C[C@H](O[C@@H]2O[C@@H](C)[C@H](O)[C@@H](N)[C@@H]2O)C[C@@H]2O[C@](O)(C[C@@H](O)C[C@@H](O)[C@@H](O)CC[C@@H](O)C[C@@H](O)CC(=O)O[C@H]1C)C[C@H](O)[C@H]2C(=O)O
inactive: Potency [1] > 11.4 µM | activity change, negative = inhibition [2] -7.91% | Potency [3] | activity change, negative = inhibition [4] -0.0379% | activity, negative = inhibition [5] 6.85% | Potency [6] > 46 µM | Potency [7] > 9.22 µM | Potency [8] | Potency [9] | activity change, negative = inhibition [10] -24.7% [at 11.4 µM] | Potency [12] | Potency [13]

Nc1nc(SCCc2ccccc2)c2[nH]cnc2n1
inactive: Potency [1] > 11.4 µM | activity change, negative = inhibition [2] -4.07% | activity change, negative = inhibition [4] 15.6% | activity, negative = inhibition [5] -1.34% | Potency [6] > 46 µM | Potency [7] > 9.22 µM | Potency [8] | Potency [9] | Potency [11]
active: Potency [3] 3.16 µM | Potency [10] 2.51 µM | Potency [13] 0.631 µM
